High-throughput results from PubChem BioAssay.
M4 antag – antagonists of human muscarinic M4 receptor (CHRM4); P08173; CHO-hM4 cells, ACh EC80, Fluo-8 calcium fluorescence; inhibition, % at 3 µM; actives 0.73% (n = 360,000); AID 624125;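 active = inhibition above its plate's cutoff, the mean inhibition of sample wells plus 3 SD, cut at about 27% in these data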;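 note: 0% = acetylcholine EC80 with DMSO and 100% = DMSO without agonist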
Target sequence (P08173 whole entry, looked up): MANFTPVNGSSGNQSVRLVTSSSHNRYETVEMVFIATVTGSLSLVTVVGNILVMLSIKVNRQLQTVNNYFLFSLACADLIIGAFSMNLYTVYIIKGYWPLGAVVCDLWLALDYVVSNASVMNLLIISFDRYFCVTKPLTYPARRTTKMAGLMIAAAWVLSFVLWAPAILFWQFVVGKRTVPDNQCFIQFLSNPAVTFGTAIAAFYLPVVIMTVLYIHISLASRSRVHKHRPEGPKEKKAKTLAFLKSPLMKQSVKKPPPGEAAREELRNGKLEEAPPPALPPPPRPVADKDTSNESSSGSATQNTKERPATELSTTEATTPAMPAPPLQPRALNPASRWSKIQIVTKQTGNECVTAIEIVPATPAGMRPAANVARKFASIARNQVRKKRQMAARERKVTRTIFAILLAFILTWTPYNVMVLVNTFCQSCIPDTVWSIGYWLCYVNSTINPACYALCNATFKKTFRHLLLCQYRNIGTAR
M4 PAM – CHRM4 positive allosteric modulation | P08173 | CHO-K1 hM4/Gqi5, Fluo-8 calcium fluorescence, ACh EC20; 0% = ACh EC20, 100% = maximal ACh | activation, % at 3 µM | actives 0.4% (n = 360,000);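 active = activation above its plate's cutoff, the mean activation of sample wells plus 3 SD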
CHO-K1 Ca antag – M1 antagonist counterscreen hit in parental CHO-K1 cells; inhibition, % at 3 µM; ATP-induced calcium, Fluo-8 fluorescence; actives 0.6% (n = 360,000);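 active = inhibition above a per-plate cutoff, the plate's mean sample inhibition plus 3 SD, cut at about 24% in these data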;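 note: 0% = DMSO plus EC80 ATP and 100% = DMSO alone without ATP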
CHRM4 agonist – CHRM4 agonism in calcium assay; P08173; CHO-K1 hM4/Gqi5, Fluo-8 calcium fluorescence; vehicle 0%, full acetylcholine response 100%; activation, % at 3 µM; actives 0.14% (n = 360,000); AID 624127;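 active = activation above the run mean over all test wells plus 3 SD, cut at about 32% in these data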;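 note: peak over basal fluorescence ratio per well then scaled between controls; 0% = DMSO wells and 100% = acetylcholine at EC100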
CHO-K1 Ca ag – nonselective activator or artifact in parental CHO-K1 cells | activation, % at 3 µM | Fluo-8 calcium fluorescence; scaled to maximal ATP response, vehicle zero | AID 602248 | actives 0.48% (n = 360,000); in the data active = activation above about 15%;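 note: untransfected CHO-K1 host cells lacking M1 receptor as counterscreen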
CHO-K1 Ca PAM – nonselective activator or artifact in parental CHO-K1 calcium assay; ATP EC20, Fluo-8 calcium fluorescence; 0% at ATP EC20, 100% at ATP max; actives 0.02% (n = 360,000); activation, % at 3 µM;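 active = activation above the run cutoff, the mean activation of all test compounds plus 3 SD, cut at about 40% in these data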;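 note: peak over basal fluorescence ratio in a 140 s read after ATP addition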
The depositor's hits bear a star. Compounds with a hit are over-represented: about 2% of the library has one in this group of screens.

SMILES	M4 antag	M4 PAM	CHO-K1 Ca antag	CHRM4 agonist	CHO-K1 Ca ag	CHO-K1 Ca PAM
O=C(c1cccc(OC2CCN(Cc3cc(F)cc(F)c3)CC2)c1)N1CCCC1	-13	6	18	4	0	-10
CC#CC[N+](C)(C)CCCCCCCCCCCC	27*	-20	-8	0	1	16
CC(C)CN(C(=O)CCC(=O)OCC(=O)NCCc1ccccc1)c1c(N)n(CC(C)C)c(=O)[nH]c1=O	-9	4	10	1	0	11
CC(=O)c1c(C)[nH]c(C(=O)COC(=O)Cc2ccccc2F)c1C	-6	-5	-12	13	6	-13
Nc1cc2nc3ccccc3oc-2cc1=O	-4	2	15	3	0	-8
COCC1CCCN(Cc2cn(-c3ccccc3F)nc2-c2cc(C)sc2C)C1 (centres undefined)	-8	-2	-10	1	0	13
COc1ccc(S(=O)(=O)Nc2cc3c(cc2C(C)=O)OCO3)cc1	8	-17	-1	1	2	11
Cc1cn(CC(=O)NCCNc2ccc([N+](=O)[O-])cn2)c(=O)[nH]c1=O	-7	4	-12	1	1	16
O=C(NNC(=O)c1ccc(Oc2cc(Cl)cc(Cl)c2)o1)c1ccccc1	5	-21	4	11	4	-11
COc1ccc(CNC(=O)Nc2nc(C(N)Cc3ccc(F)cc3)cs2)cc1 (centres undefined)	19	-5	16	18	4	8
CCSC1=NSC2=NC(=O)/C(=C\c3coc4ccccc4c3=O)C(=N)N12	38*	-22	48*	63*	59*	-14
CCN1/C(=C/c2ccc3cc(C)cc(C)c3[n+]2CC)Sc2cc(C)ccc21	21	-6	40*	20	21*	-11
Cc1ccccc1NC(=O)Nc1ccc(C(F)(F)F)cc1	10	-14	24*	7	11	-9
CS(=O)(=O)N1CCN(C/C=C/c2ccccc2)CC1	-5	19*	-5	1	0	14
CCOC(=O)c1sc(S(C)(=O)=O)c2c1CCc1conc1-2	-3	5	36*	1	0	-9
CCCCc1c(-c2ccccc2OC)ncn1CCc1ccccc1OC	18	-13	9	16	13	-4
COc1ccc(CNC(=O)[C@]2(C)CCC[C@@]3(C)C4CC[C@@]5(C)C[C@]4(CCC32)CC5=O)cc1 (some centres undefined)	12	-6	-10	15	1	4
CC1SC(c2ccccc2)N(CC(O)c2ccc([N+](=O)[O-])cc2)C1=O (centres undefined)	-5	6	25*	2	0	-13
CN(C(=O)COC(=O)c1nn(C)c(=O)c2ccccc12)c1c(N)n(Cc2ccccc2)c(=O)[nH]c1=O	-6	12	-3	1	1	-3
COc1cc(CNCCc2c[nH]c3ccccc23)ccc1OCc1ccccc1F	5	2	-3	1	0	-10
CNC(=O)Nc1cccc(C(F)(F)F)c1	7	-9	-6	1	1	15
CC1C(=O)Nc2ccc(S(=O)(=O)Nc3ccccc3Br)cc2NC1=O (centres undefined)	-1	-1	-7	1	1	12
O=C(CCN1C(=O)/C(=C/c2ccccc2)SC1=S)NCCc1ccc(O)cc1	18	-10	14	16	13	-12
CN(C)CCCN1c2ccc(O)cc2Sc2ccc(Cl)cc21	44*	-13	-2	13	4	1
O=C(CCN1C(=O)/C(=C/c2ccccc2F)SC1=S)NCCc1ccc(O)cc1	3	-5	10	17	16*	12
SMILES	M4 antag	M4 PAM	CHO-K1 Ca antag	CHRM4 agonist	CHO-K1 Ca ag	CHO-K1 Ca PAM
CCOc1ccc(CCN2C(=S)N([C@@H](Cc3ccc(O)cc3)CN3CCC[C@@H]3CN3C(=S)NC[C@@H]3CC(C)C)C[C@@H]2Cc2ccccc2)cc1	-12	23*	0	2	1	18
COc1ccccc1CNc1nc(NCc2ccccc2)nc2ccsc12	92*	-15	24*	75*	3	-16
Cc1ccccc1N1CCN(C2CCCN(C(=O)CCN3CCCO3)C2)CC1 (centres undefined)	-3	-6	-17	1	1	9
C#CCN1C(=O)S/C(=C\c2cc3c(cc2OC)OCO3)C1=O	4	0	-5	0	0	-2
Cc1ccc(C(=O)N2CCN(c3ccccn3)CC2)cc1C	-4	15*	-6	2	2	21
O=C(COc1ccc2ccccc2c1)Nc1ccc(Cc2ccncc2)cc1	16	2	25*	22	11	-3
